Screening results as filed in PubChem.
This is a sample that favours compounds with a hit; in the whole collection about 1.8% have one here.
KAT2A inh: inhibitors of human GCN5L2 histone acetyltransferase | Q92830 | GCN5L2 HAT assay, ThioGlo1 CoA-SH fluorescence | Potency, µM (top dose mostly 58.9 µM), hits mostly inhibitors | 390,000 compounds, 0.21% hits
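Titration-based screen in which CoA formation is detected via maleimide probe ThioGlo1 (50uM) turning fluorescent on thiol reaction; substrates H3(1-25) 75uM and acetyl-CoA 70uM, GCN5L2 20nM, 20 min incubation at room temperature.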
TrxR1 inh: blocks rat thioredoxin reductase 1; O89049; recombinant rTrxR1, NADPH fluorescence consumption, selenite substrate; Potency, µM (titrated, usually from 114 µM), hits mostly inhibitors; 390,000 compounds, 1% hits; AID 588453; also: nearly all actives have a fitted effect of over 65% in size
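Rat TrxR1 (90 nM in the dispensed reagent) was pre-reduced with 400 uM NADPH for 5 min at room temperature, then incubated with compound for 15 min. After 400 uM selenite was added, NADPH fluorescence (Ex 340/Em 450 nm) was followed for 8 min.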
VDR inhibitor: blocks the human vitamin D receptor. 400,000 compounds, 0.93% hits. VDR-SRC2-3 peptide fluorescence polarization, 2 h. P11473. Potency, µM, hits mostly inhibitors
Target sequence (P11473 whole entry, looked up): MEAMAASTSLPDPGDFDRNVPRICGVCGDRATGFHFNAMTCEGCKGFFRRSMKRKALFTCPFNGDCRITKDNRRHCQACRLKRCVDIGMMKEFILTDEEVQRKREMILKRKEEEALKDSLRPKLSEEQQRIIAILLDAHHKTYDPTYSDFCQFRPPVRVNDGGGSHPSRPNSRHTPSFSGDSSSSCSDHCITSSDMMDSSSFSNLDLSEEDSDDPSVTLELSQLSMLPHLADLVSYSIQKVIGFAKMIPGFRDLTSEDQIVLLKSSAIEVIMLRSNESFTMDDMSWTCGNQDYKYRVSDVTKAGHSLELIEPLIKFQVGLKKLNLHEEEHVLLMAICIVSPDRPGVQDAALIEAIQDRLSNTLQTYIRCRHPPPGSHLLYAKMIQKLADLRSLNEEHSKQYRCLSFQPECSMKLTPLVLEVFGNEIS
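FP read-out; VDR + SRC2-3 coactivator peptide; 23 nl compound by pintool; 2 h RT incubation; reagents held at 4 deg C, protected from light.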
TrxR1 substrate: substrates of rat thioredoxin reductase 1; 390,000 compounds, 0.01% hits; AID 588456; Potency, µM (doses to about 114 µM); O89049; purified TrxR1 substrate turnover, NADPH consumption readout; also: nearly all actives have a fitted effect of over 50% in size
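Rat TrxR1, dispensed at 90 nM, was prereduced with 400 uM NADPH (final) for 5 min at ~22 deg C, then incubated with compound 15 min before 400 uM selenite. A first-read NADPH fluorescence drop versus no-compound background flagged substrates.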
Hits are given with their value; – = inactive; ? = inconclusive; · = not tested or not shown; ! = not confirmed by another sample; [ ] = remark or other dose. Calls follow the shape of the dose curve; as a rule, active = well fitted curve in the direction sought with a large enough effect; inconclusive = small, poorly fitted or top-dose-only effect, or another doubt; inactive = no such curve, though single readings can be large; an effect the other way counts as inactive or inconclusive.

SMILES | KAT2A inh | TrxR1 inh | VDR inhibitor | TrxR1 substrate
c1cncc(CNc2nc(-c3cccnc3)nc3ccccc23)c1 | – | – | – | –
Cc1nc(SCc2ccc(O)c([N+](=O)[O-])c2)c([N+](=O)[O-])[nH]1 | 14µM | ? | ? | –
Cc1cc(S(=O)(=O)N2CCCC2)ccc1OCC(=O)NCc1ccco1 | – | 10µM | – | –
CN(C(=O)COC(=O)c1ccc(C(C)(C)C)cc1)C1CCS(=O)(=O)C1 (configuration not stated) | – | – | – | –
COC(=O)c1ccccc1NC1=C/C(=N\S(=O)(=O)c2ccc(C(=O)O)cc2)c2ccccc2C1=O | – | ? | 25µM | ?
O=C(COc1ccccc1C(=O)Nc1ccccc1F)Nc1ccc(Br)cc1 | · | – | · | –
CC(=O)Nc1nc(-c2cccc3ccccc23)cs1 | – | – | 25.1µM | –
CCC(=O)N1CCc2cc(Br)cc(S(=O)(=O)N3CCCC(C(=O)N(C)c4ccc(Br)cc4)C3)c21 (configuration not stated) | – | – | – | –
COc1ccc(CN2CC[C@H]3C=CC[C@@H](C(=O)Nc4ccc(Cl)cc4Cl)[C@H]3C2=O)cc1OC | · | – | · | –
CC(C)=CC[C@@H](O)C1=CC(=O)c2c(O)ccc(O)c2C1=O | 25.1µM | · | 1.78µM | ·
c1cncc(CNc2ncnc3ccc(-c4ccoc4)cc23)c1 | 28µM! | – | ? | –
CCNC(=O)c1c(NC(=O)c2nc(S(=O)(=O)CC)ncc2Cl)sc2c1CCCC2 | – | 14.1µM | ? | –
Oc1cc2cc(-c3csc(-c4ccc(F)cc4)n3)ccc2[nH]1 | · | –[0.0914 µM] | · | –
COC(=O)c1sccc1NC(=O)CC1C(=O)NCCN1C(=O)c1ccc(N(C)C)cc1 (configuration not stated) | – | – | – | –
Cc1ccc(S(=O)(=O)CCC(=O)N2CCN(c3ccc(Cl)cc3)CC2)cc1 | – | 50.1µM | – | –
COc1cccc(-c2nc(CS(=O)CC(=O)N3CCN(c4cccc(C(F)(F)F)c4)CC3)c(C)o2)c1 (configuration not stated) | – | – | – | –
O=C1CCCC2=C1C(c1cccc(O)c1)C1=C(N2)c2ccccc2C1=O (configuration not stated) | – | 79µM | – | –
CC(=O)NCCNc1ncnc2ccc(-c3cccc(NS(C)(=O)=O)c3)cc12 | ? | · | 45µM | ·
CC(=O)c1ccc(OCc2cc(C(=O)N3CC[C@@H]4CCCC[C@H]4C3)no2)cc1 | – | 25.1µM | – | –
Cc1ccc(C(=O)Nc2ccc(C(=O)O)cc2)cc1S(=O)(=O)N1CCC(C)CC1 | – | – | – | –
Cc1ccc([C@@H]2CC=C(C(=O)O)[C@H](c3ccc(C(C)(C)C)cc3)N2S(=O)(=O)c2ccc(C)cc2)cc1 | ? | – | – | –
O=C1/C(=C\c2ccco2)CCC/C1=C\c1ccco1 | ? | 2.24µM | ? | –
COc1ccc(CCNC(=O)c2ccc3c(c2)NC(=O)C(C(C)C)N3)cc1OC (configuration not stated) | – | – | – | –
c1ccc(CN(Cc2ccco2)C(c2ccncc2)c2nnnn2C2CCCC2)cc1 (configuration not stated) | – | ? | 28µM | –
C=C1C(C2(C)C=CC(=O)C(C)(C)C2CC(=O)OC)CC[C@@]2(C)C(c3ccoc3)OC(=O)C3OC132 (some centres not stated) | – | · | – | ·
SMILES | KAT2A inh | TrxR1 inh | VDR inhibitor | TrxR1 substrate
COc1cc2ccccc2cc1C(=O)N1CCN(c2nc3c(F)cc(F)cc3s2)CC1 | – | – | – | –
Cc1nc(SCc2ccc(O)c([N+](=O)[O-])c2)n[nH]1 | – | – | – | –
CC(C(Sc1ccccc1N)c1ccccc1)[N+](=O)[O-] (configuration not stated) | – | 6.31µM | 17.8µM | –
S=C(NCCCc1cnc[nH]1)NCCCN(CCc1ccccc1)c1ccc(Br)cn1 | · | – | – | –
COc1ccc(OC)c(NC(=O)c2nc(SCc3ccc(F)cc3)ncc2Cl)c1 | – | – | – | –
c1ncc2snnc2n1 | · | – | · | –
N#CC(C#N)=Cc1cc2ccccc2nc1N1CCCCC1 | – | 17.8µM | 70.8µM | –
O=C(O)c1ccc(-c2ccc(-c3ccccc3)cc2)s1 | – | · | · | ·
Oc1c(Cl)cc(Cl)cc1Sc1cc(Cl)cc(Cl)c1O | ? | · | 28µM | ·
COC(=O)c1ccc(C(C(=O)NC2CCCCC2)N(Cc2ccc(F)cc2)C(=O)Cc2cccs2)cc1 (configuration not stated) | – | – | – | –
Nc1[nH]c(=S)[nH]c(=O)c1N=O | · | – | · | –
